Test results reported in PubChem BioAssay AID1220 (Sanford-Burnham Center for Chemical Genomics, 2008).
The campaign covered roughly 190,000 compounds. About 1,300 (0.68%) were called active. Cut-off read from the data, not from the text of the source: active = inhibition above about 50%; inactive = the rest. Many of the other results were omitted from the sample, so actives are more common in it than they were.

Each molecule was assayed against Mannose-6-phosphate isomerase (Homo sapiens) (UniProt P34949) (assay: human PMI inhibitors, high substrate, primary screen, biochemical, fluorescence intensity, high mannose 6-phosphate (AID 1220)). Details: recombinant PMI enzyme, coupled fluorescence intensity; at 20 µM; stronger effect = higher value.
Sequence of Mannose-6-phosphate isomerase (Homo sapiens) (P34949 whole entry, looked up): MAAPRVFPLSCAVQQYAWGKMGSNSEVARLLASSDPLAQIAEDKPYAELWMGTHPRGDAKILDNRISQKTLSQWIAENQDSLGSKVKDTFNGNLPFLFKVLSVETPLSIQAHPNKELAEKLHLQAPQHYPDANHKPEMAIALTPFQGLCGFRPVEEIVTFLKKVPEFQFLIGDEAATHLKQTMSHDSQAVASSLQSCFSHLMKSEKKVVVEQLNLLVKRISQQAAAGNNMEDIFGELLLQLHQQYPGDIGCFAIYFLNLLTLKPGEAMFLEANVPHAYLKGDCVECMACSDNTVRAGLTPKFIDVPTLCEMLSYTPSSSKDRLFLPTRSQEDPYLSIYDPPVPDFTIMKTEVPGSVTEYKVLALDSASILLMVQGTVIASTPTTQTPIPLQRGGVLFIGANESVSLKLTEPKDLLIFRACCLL

SMILES	inhibition
CC1SC(c2ccc(Cl)cc2)NC1=O (stereo not drawn)	7.4% (inactive)
CCOC(=O)CCC(NC(=O)CCCCCCCCC(=O)NC(CCC(=O)OCC)C(=O)OCC)C(=O)OCC (stereo not drawn)	6.1% (inactive)
CCN(CC)c1ccc(/C=N/Nc2ccc(C)cc2)c(O)c1	-70.5% (inactive)
COc1ccc(S(=O)(=O)N2CCc3ccccc32)cc1NC(C)=O	1.8% (inactive)
Cc1ccc(C2C(C#N)=C(N)Oc3n[nH]c(C)c32)cc1 (stereo not drawn)	8.4% (inactive)
O=C(Cc1ccccc1F)Nc1cccc2cccnc12	-1.1% (inactive)
CCc1cccc(NC(=O)c2snc3c(=O)[nH]cnc23)c1	7.2% (inactive)
COc1ccc(CC(=O)NC(=S)Nc2ccc(S(N)(=O)=O)cc2)cc1	-5.8% (inactive)
O=C(CN1CCN(Cc2ccccc2)CC1)N1CCCc2c1c(=O)oc1ccc(O)cc21	3.1% (inactive)
CCN1C(=C(C#N)C#N)C=Cc2cc(C)ccc21	5.3% (inactive)
COc1ccc(-n2c(SCC(=O)Nc3nccs3)nc3c(c2=O)SCC3)cc1	11.9% (inactive)
CCCN1C(=O)/C(=C\C=C2\N(CC)c3ccccc3C2(C)C)SC1=S	18.5% (inactive)
CCOC(=O)Cc1csc(NC(=O)c2csc3c2CCCC3)n1	2% (inactive)
CCSc1nnc(NC(=O)C2CC(=O)N(Cc3ccc(C)cc3)C2)s1 (stereo not drawn)	-13.3% (inactive)
Cc1ccc(-c2csc(/C(C#N)=C/Nc3ccccc3SC(F)(F)F)n2)cc1	-3.6% (inactive)
Cc1ccc(NCC(=O)N=Nc2c(O)n(C)c3ccccc23)cc1	-2.1% (inactive)
CCNc1nc(NCC)nc(C(=O)NN)n1	-16.1% (inactive)
O=[N+]([O-])c1ccccc1-c1ccc(C(=S)N2CCCC2)o1	18.9% (inactive)
Nc1cc2c(cc1[N+](=O)[O-])OCCO2	7.1% (inactive)
CCOC(=O)c1c(NC(=O)c2cccs2)sc2c1CC(C)(C)OC2	21.6% (inactive)
COCCn1c(SCc2cccnc2)nnc1-c1ccco1	-18.7% (inactive)
CN(C)c1ccc(C(=S)N2CCN(c3ccccc3)CC2)cc1	8.2% (inactive)
CC(=O)OCCN(C)c1cc(SC(C)C)c2nonc2c1[N+](=O)[O-]	24.4% (inactive)

SMILES	inhibition
Nc1ccc(C2=Nc3cccc4cccc(c34)N2)cc1	23.6% (inactive)
CCOc1cc(/C=C2\C(=O)N(Cc3ccc(C)cc3)C(C)=C2C(=O)OC)ccc1O	53.3% (active)
CC1CCCC(NC(=O)CC2Nc3ccccc3NC2=O)C1C (stereo not drawn)	-4.1% (inactive)
O=C1C(Cl)=C(Nc2ccccc2)C(=O)c2ccccc21	52.5% (active)
COc1ccc(C(=O)Nc2cccc(C(C)=O)c2)c(OC)c1OC	8.1% (inactive)
CCCNC(=O)Nc1cc(OCC)c(N2CCOCC2)cc1OCC	58.7% (active)
Cc1nc2c(c(=O)n1CCC1=CCCCC1)c1nc3ccccc3nc1n2/N=C/c1ccco1	15.8% (inactive)
O=C(Nc1ccccc1)C1=C[C@@H](c2ccccc2)C[C@@H](OCc2ccc(CO)cc2)O1	15.7% (inactive)
CCOC(=O)c1cc(CC)sc1/N=C/c1c(O)ccc2ccccc12	60.7% (active)
Cc1ccc(CN2CCCNC2=O)cc1	-2.5% (inactive)
CC(/C=N/NC(=O)CSc1nnc(SCc2ccccc2)s1)=C\c1ccco1	54.7% (active)
Cn1cc(S(=O)(=O)CC(=O)N2CCCc3ccccc32)c2ccccc21	6.6% (inactive)
CCOC(=O)C1=C2c3ccc4ccccc4c3CC(C)(C)N2C(=O)C1=O	27.6% (inactive)
CCOC(=O)C1(Cc2ccccc2C)CCCN(Cc2ccc(NC(C)=O)cc2)C1 (stereo not drawn)	-4.1% (inactive)
Cc1cc(N2CCCC2=O)c(N)cc1N	4.5% (inactive)
O=C(CCc1ccccc1)NNC(=O)C1CCCCC1	-4.6% (inactive)
O=C(CCN1CCOCC1)c1ccccc1	-3.1% (inactive)
COc1cc(CNCC2CCCO2)ccc1OCC(N)=O (stereo not drawn)	-5.5% (inactive)
CCOc1ccccc1C1N(c2ccc(OC)cc2)C(=O)C2CCCN21 (stereo not drawn)	2.6% (inactive)
c1cncc(-c2nn[nH]n2)c1	-12.1% (inactive)
O=C(NCc1ccccc1)C1=C[C@H](c2ccc(Br)cc2)C[C@H](OCc2ccc(CO)cc2)O1	37.7% (inactive)
CC[n+]1ccc(C[n+]2ccccc2)c2ccccc21	97.1% (active)
COc1ccc(N(CC(=O)NCc2ccco2)S(=O)(=O)c2ccc(C)cc2)cc1	14.7% (inactive)

SMILES	inhibition
CCC(O)(C#CCN1CCCCC1)CC	-6.1% (inactive)
CN(C)C(=O)C[n+]1cccc(/C=N/O)c1	-5.5% (inactive)
N/C(=N\OC(=O)c1cc(Cl)ccc1Cl)c1ccccn1	-10.6% (inactive)
COCCNC(=O)Cn1c(=O)n(CCCCCC(=O)NCc2ccc3c(c2)OCO3)c(=O)c2sccc21	-13.4% (inactive)
COC(=O)C1=C(C)NC(C)=C(C(=O)OC)C1c1ccccc1[N+](=O)[O-]	79.4% (active)
COc1cc(OC)c(C2C(C#N)=C(N)Oc3cc(C)n(CCCN4CCOCC4)c(=O)c32)cc1OC (stereo not drawn)	61.6% (active)
CCOc1cc(NC(=S)NCC2CCCO2)c(OCC)cc1NC(=O)c1cccc(C)c1 (stereo not drawn)	17% (inactive)
CN(C)c1ccc(C(=O)c2ccc(N(C)C)c(N)c2)cc1N	23.2% (inactive)
CSCCC(NC(=O)c1ccco1)C(=O)OCc1cc([N+](=O)[O-])cc2c1OCOC2 (stereo not drawn)	5.4% (inactive)
O=C1/C(=C/c2ccco2)CCc2ccccc21	56.9% (active)
CCOc1cc(N2CCOCC2)c(OCC)cc1NC(=O)c1ccc(C)cc1	27.3% (inactive)
COc1ccccc1-n1c(=O)c(C#N)c(-c2ccc([N+](=O)[O-])cc2)c2cc(C(=O)c3cc(F)ccc3O)cnc21	14.2% (inactive)
Cc1cc(-c2ccccc2)nc(N(C)C)c1S(C)(=O)=O	2% (inactive)
CCOC(=O)Cc1csc(NC(=O)CSc2nnc(-n3nc(C)cc3C)c3ccccc23)n1	6.3% (inactive)
O=C(Nc1ccc(N2CCOCC2)c2nonc12)C1CCCC1	44.8% (inactive)
Cc1ccc(N=Cc2cc(Br)cc(Cl)c2O)cc1	50.8% (active)
COCCn1nnnc1C(C(C)C)N1CCSCC1 (stereo not drawn)	-8% (inactive)
CCN(CC)c1ccc(NC2=C(Cl)C(=O)c3ccccc3C2=O)cc1	56.9% (active)
Cc1cccc(C(C)C)c1NC(=O)C1CN(S(=O)(=O)c2ccccc2)CCN1S(=O)(=O)c1ccccc1 (stereo not drawn)	1.2% (inactive)
Cc1ccc2cc(S(=O)(=O)NCCCN3CCOCC3)ccc2c1	4.1% (inactive)
Cc1nn(-c2ccccc2)c2c1C1(C(=O)N(C)c3ccccc31)C(C#N)=C(N)O2 (stereo not drawn)	21.9% (inactive)
COc1cc(OC)c(OC)cc1CN1CCN(Cc2ccc(SC)cc2)CC1	10.2% (inactive)
